Data from PubChem BioAssay (NCATS).
Results filed as inconclusive are left out. Values without a mark were called inactive. Activity calls are given as the source filed them. The call rests on the fitted dose curve; in most records, active means well fitted cell-killing curve with a large enough effect; inconclusive means small, poorly fitted or top-dose-only effect, or effect the other way; inactive means no such curve, though single readings can be large or run the other way.

assay: Quantitative High-Throughput drug screen in 47 multiple myeloma cell lines against the NCATS MIPE library collection: KMS11_JCRBsus cell viability assay (AID 1919873); details: KMS11 myeloma viability, CellTiter-Glo ATP luminescence, 48 h; series mostly up to 45.8 µM; viability (% of control): at the top concentration; further: nearly all actives have a fitted effect of over 50% in size
Summary of the method: (§1)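 ATP-based CellTiter-Glo luminescence after 48 h drug exposure (37 °C, 5% CO2) of 500 myeloma cells per well. DMSO-only wells set 100% viability, media-only wells 0%; MIPE 4.0 library added by pin tool.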
Potency means the concentration at half of the fitted maximal effect.

| Compound | Potency | viability (% of control) [%] |
| --- | --- | --- |
| Nc1ncnc2c1nc(Cl)n2[C@@H]1O[C@H](CO)[C@@H](O)[C@@H]1O | 20.9 µM (active) |  |
| Cc1ccc(F)c(NC(=O)Nc2ccc(-c3cccc4[nH]nc(N)c34)cc2)c1 | 5.26 µM (active) |  |
| CC=CCC(C)C(O)C1C(=O)NC(CC)C(=O)N(C)CC(=O)N(C)C(CC(C)C)C(=O)NC(C(C)C)C(=O)N(C)C(CC(C)C)C(=O)NC(C)C(=O)NC(C)C(=O)N(C)C(CC(C)C)C(=O)N(C)C(CC(C)C)C(=O)N(C)C(C(C)C)C(=O)N1C (stereo unspecified) |  | 89.9 |
| N[C@H](CSC(c1ccccc1)(c1ccccc1)c1ccccc1)C(=O)O | 4.18 µM (active) |  |
| Cc1ccccc1C(C(=O)NC1CCCCC1)N(C(=O)Cn1ccnc1C)c1cccc(F)c1 (stereo unspecified) |  | 94.6 |
| COc1cc2ncnc(-n3nc(-c4ccccn4)nc3N)c2cc1OC |  | 96 |
| O=C(NC1CCOCC1)c1ccc(-c2cc(-c3cn[nH]c3-c3ccccn3)ccn2)cc1 |  | 82.2 |
| CN(C)Cc1ccc(-c2nc3cccc4c3n2CCNC4=O)cc1 | 26.4 µM (active) |  |
| CCOC1OC(=O)C[C@H]1NC(=O)[C@@H]1CCCN1C(=O)[C@@H](NC(=O)c1ccc(N)c(Cl)c1)C(C)(C)C (stereo partly specified) |  | 111 |
| O=C1Nc2ccc(Cl)cc2C(C#CC2CC2)(C(F)(F)F)O1 (stereo unspecified) | 20.9 µM (active) |  |
| Cc1cnc(C(=O)O)c[n+]1[O-] |  | 108 |
| O=C(Nc1cccc(Br)c1)c1cccc(S(=O)(=O)N2CCCCCC2)c1 | 18.7 µM (active) |  |
| CC(C)(Cc1ccc2ccccc2c1)NC[C@@H](O)COc1cccc(Cl)c1C#N |  | 97.4 |
| Clc1cc(Cl)cc(CNc2ncncc2-c2ccc3c(c2)OCO3)c1 | 16.6 µM (active) |  |

assay: Quantitative High-Throughput drug screen in 47 multiple myeloma cell lines against the NCATS MIPE library collection: KMS28BM_JCRB cell viability assay (AID 1919874); details: CellTiter-Glo ATP, 48 h; series mostly up to 45.8 µM; viability, % of control: at the top concentration; further: nearly all actives have a fitted effect of over 35% in size
Summary of the method: as §1

| Compound | Potency | viability, % of control [%] |
| --- | --- | --- |
| CO[C@@H](C(=O)N1Cc2[nH]nc(NC(=O)c3ccc(N4CCN(C)CC4)cc3)c2C1)c1ccccc1 | 1.66 µM (active) |  |
| O=C(O)c1ccc(-c2cc3cccnc3c(-c3ccc4nonc4c3)n2)cc1 | 26.4 µM (active) |  |
| CCS(=O)(=O)N1CC(CC#N)(n2cc(-c3ncnc4[nH]ccc34)cn2)C1 | 23.5 µM (active) |  |
| CC(C)C(=O)Nc1ncc(-c2cc(C(F)F)nn2-c2c(Cl)cccc2Cl)s1 | 11.8 µM (active) |  |
| CC=CCC=CCCC(=O)[C@H]1O[C@@H]1C(N)=O | 14.8 µM (active) |  |
| c1ccc2c(Cc3c[nH]c4ccccc34)c[nH]c2c1 | 18.7 µM (active) |  |
| CC1(C)S[C@H]2[C@H](NC(=O)[C@@H](N)c3ccc(O)cc3)C(=O)N2[C@@H]1C(=O)O | 5.9 µM (active) |  |
| C[N+](C)(C)CC(=O)O |  | 114 |
| COc1ccc(-c2nc(N3CCOCC3)c3sc(CN(C)c4ncc(C(=O)NO)cn4)cc3n2)cn1 |  | 1.07 |
| Nc1ncnc2c1nc(Cl)n2[C@@H]1O[C@H](CO)[C@@H](O)[C@@H]1O | 13.2 µM (active) |  |
| Cc1ccc(F)c(NC(=O)Nc2ccc(-c3cccc4[nH]nc(N)c34)cc2)c1 | 8.33 µM (active) |  |
| COc1cc2ncnc(-n3nc(-c4ccccn4)nc3N)c2cc1OC |  | 107 |
| C=CCc1ccc(O)c(-c2ccc(O)c(CC=C)c2)c1 | 23.5 µM (active) |  |
| O=C(NC1CCOCC1)c1ccc(-c2cc(-c3cn[nH]c3-c3ccccn3)ccn2)cc1 |  | 114 |
| CCn1c(C(=O)N(C2CC2)C2CC2)cc2c3c(ncn3C)c(Nc3cc(C)n(C)n3)nc21 |  | 133 |
| O=c1c(O)c(-c2ccc(O)cc2)oc2cc(O)cc(O)c12 | 4.69 µM (active) |  |
| CCOC1OC(=O)C[C@H]1NC(=O)[C@@H]1CCCN1C(=O)[C@@H](NC(=O)c1ccc(N)c(Cl)c1)C(C)(C)C (stereo partly specified) |  | 91.1 |
| O=C1Nc2ccc(Cl)cc2C(C#CC2CC2)(C(F)(F)F)O1 (stereo unspecified) | 20.9 µM (active) |  |
| O=c1cc(N2CCOCC2)oc2c(-c3cccc4c3sc3ccccc34)cccc12 | 3.72 µM (active) |  |
| Cc1cnc(C(=O)O)c[n+]1[O-] |  | 115 |
| CC(C)(Cc1ccc2ccccc2c1)NC[C@@H](O)COc1cccc(Cl)c1C#N |  | 124 |
| O=C(Nc1ccccc1Br)N[C@@H]1CCN(c2ccc(C(F)(F)F)cn2)C1 | 20.9 µM (active) |  |
